From PubChem BioAssay
This is a sample that favours compounds with a hit; in the whole collection about 19% have one here.
HT1080NT lethal: kills 2HG-producing HT-1080-NT fibrosarcoma cells. Potency, µM (top dose mostly 46.1 µM), inactives show top-dose activity, negative = less viability, most hits filed as cytotoxic. HT-1080-NT fibrosarcoma viability, CellTiter-Glo ATP luminescence, 48 h. 1.6% of 360,000 active;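 note: NT is the 2HG producing partner of a matched IDH1 knockdown line; potency is the fitted concentration of half-maximal effect; 0% = DMSO-treated cells and -100% = media-only wells without cells; nearly all actives have a fitted effect of over 55% in size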
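Luminescent CellTiter-Glo readout after 48 hours of compound exposure at 37 degrees C defined viability of HT-1080-NT cells. Activity was normalized to DMSO wells and cell-free media wells; concentration-response curves were fitted and assigned curve classes.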
ELG1 DNA repair: blocks ELG1-dependent DNA repair in HEK293T cells. 2.3% of 330,000 active. AID 504467. Potency, µM (series often up to 46.1 µM), for inactives: at the top dose activity change, negative = inhibition, hits mostly inhibitors. HEK293T ELG1-luciferase reporter, luminescence, 16 h; DNA damage induced by 5-fluorouridine; note: potency is the fitted concentration of half-maximal effect; nearly all actives have a fitted effect of over 55% in size
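Step one: seed 2,000 cells per well. Step two: pin-transfer compound or DMSO alongside 5-fluorouridine. Step three: incubate 16 hr, 37 °C, 5% CO2. Step four: add ONE-Glo, wait 30 min, read luminescence.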
TDP1 cell CPT: DT40-hTDP1 cell growth loss with CPT; chicken DT40 Tdp1-/-;hTDP1 cells + 20 nM CPT, ATP luminescence, 48 h; Potency, µM (top dose mostly 46.2 µM), without a hit: at the top dose activity change, negative = growth inhibition, usual class: inhibitors; 12% of 420,000 active; AID 686979; note: potency is the fitted concentration of half-maximal effect; nearly all actives have a fitted effect of over 55% in size
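Chicken DT40 Tdp1-/- cells stably complemented with human TDP1 were seeded at 400 cells/well in medium containing 20 nM camptothecin, exposed to pin-transferred compounds, and grown at 37 °C for at least 48 hr. Viability was read as ATP luminescence.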
IL1B secr inh: inflammasome signaling inhibition, IL-1 beta readout. activity change, % at 57.5 µM. 4.7% of 360,000 active. THP-1 LPS/ATP IL-1B secretion, AlphaLISA, 16 h; stronger effect = lower value; in the data active = activity change below about -50%; inconclusive = mostly about -30% to -49%
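Secreted IL-1B measured by AlphaLISA bead assay after 16 h compound exposure of THP-1 cells; compounds (final up to 57.5 uM) added 1 h before LPS (250 ng/mL) and ATP (1.25 mM) stimulation; lower signal means less secretion.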
HT1080 IDH1KD tx: HT-1080 IDH1 knockdown cell toxicity (counter line). HT-1080 IDH1 knockdown viability, ATP luminescence, 48 h. Potency, µM (titrated, usually from 46.1 µM), inactives show top-dose activity, negative = toxicity, most hits filed as cytotoxic. 2% of 360,000 active. AID 686971;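 note: potency is the fitted concentration of half-maximal effect; 0% = DMSO wells and -100% = cell-free medium wells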
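Luminescent ATP read-out (CellTiter-Glo, 10 min at room temperature) after 48 h compound exposure at 37 °C gave viability of IDH1-knockdown HT-1080 cells. Activity was normalised to DMSO and cell-free wells, then fitted as concentration-response curves.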
DT40 TDP1 no CPT: qHTS for Inhibitors of human tyrosyl-DNA phosphodiesterase 1 (TDP1): qHTS in cells in absence of CPT | DT40 Tdp1-/- hTDP1 cells, no CPT, ATP luminescence, 48 h | 15% of 420,000 active | Potency, µM (doses to about 46.2 µM), for inactives: top-dose activity change, negative = growth inhibition, actives largely listed as inhibitors | AID 686978, 2013; note: potency is the fitted concentration of half-maximal effect; nearly all actives have a fitted effect of over 55% in size
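Chicken DT40 Tdp1-/- cells complemented with human TDP1, screened without camptothecin (DMSO vehicle only), 400 cells/well. Compounds pin-transferred, cells incubated at 37 °C for at least 48 hr. Growth read as ATP-dependent luminescence (CellTiter-Glo, 30 min at RT).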
An asterisk follows results filed as active; i = inactive; u = inconclusive; x = no result shown. Unless noted, calls come from the whole dose curve; as a rule, active = well fitted curve in the direction sought with a large enough effect; inconclusive = small, poorly fitted or top-dose-only effect, or another doubt; inactive = no such curve, though single readings can be large; an effect the other way counts as inactive or inconclusive. Unless noted, % is set by controls: 0 for no effect and ±100 for the full control effect.

SMILES	HT1080NT lethal	ELG1 DNA repair	TDP1 cell CPT	IL1B secr inh	HT1080 IDH1KD tx	DT40 TDP1 no CPT
CC1CCN(S(=O)(=O)c2ccc3c(c2)CCN3)CC1	x	x	-12%	x	x	-22%
Cc1noc(C)c1S(=O)(=O)N(C)C[C@H]1OCc2cnnn2CCCC(=O)N([C@@H](C)CO)C[C@H]1C	5%	x	9%	-18	9%	-18%
C=CCNC(=O)CSc1nc2sc3c(c2c(=O)n1CCC)CCC3	-18%	u	u	-8	-15%	15µM*
c1ccc2c(c1)OCC(c1nn3c(Cn4nnc5ccccc54)nnc3s1)O2 (configuration not stated)	-23%	u	26µM*	-18	-7%	u
COCCn1c(SCC(=O)N2CCc3ccccc3C2)nc2ccccc2c1=O	-2%	u	21µM*	-2	8%	u
COc1ccccc1NC(=O)Cn1ncc2c1-c1ccccc1OC2	-3%	2%	15µM*	-22	2%	u
COc1cccc(CN(CC(=O)NC2CCCC2)C(=O)CCC(=O)Nc2cc(C)on2)c1	10%	0%	-2%	-1	19%	-12%
CCc1ccccc1N(C(C)=O)c1nc(CCl)cs1	4%	u	15µM*	-15	13%	23µM*
C[C@@H]1CNCCN1S(=O)(=O)c1cccc2cnccc12	x	x	u	x	x	30µM*
COc1ccc(/C=N/NC(=O)c2cccnc2)cc1COc1ccc([N+](=O)[O-])c(C)c1	2.6µM*	15µM*	3.7µM*	x	2.1µM*	4.1µM*
COc1ccccc1C(=O)N/C(=C\c1ccccc1)C(=O)NCc1ccco1	13%	-6%	4%	-10	11%	-14%
COc1ccc(-n2c(=O)c(C)nc3cnc(Nc4cccc(OC)c4)nc32)cc1	x	x	23µM*	x	x	18µM*
Cc1ccc(OCC(=O)Nc2ccc(N3CCN(C(=O)c4ccc(C)cc4)CC3)cc2)cc1	-15%	u	-27%	-7	-1%	u
C=C1[C@@H](CCO)N(S(=O)(=O)C(C)(C)C)C[C@@H]1C	7%	x	-9%	-1	7%	-8%
CCC(=O)/C=C1\Sc2ccc(OC)cc2N1CCO	u	-4%	-26%	-17	26%	-21%
CCC(C)(C)n1nnnc1CN(Cc1ccco1)Cc1cc2cc3c(cc2[nH]c1=O)OCO3	6%	u	21µM*	u	5%	16µM*
Clc1cccc(-n2cc(-c3ccccc3)c3c(N4CCCCC4)ncnc32)c1	x	x	16µM*	x	x	23µM*
COc1ccc(CNC(=O)c2ccc(CS(=O)(=O)c3ccc(OC)cc3)o2)cc1	-4%	x	u	-2	3%	u
CCCSc1ccc2nc(-c3ccccc3)cn2c1	12µM*	u	18µM*	-4	12µM*	16µM*
CC1CCC2(CC1)NC(=O)N(NC(=O)c1cccc(N(C)C)c1)C2=O (configuration not stated)	-1%	5%	8%	-3	-2%	1%
COc1ccccc1C(=O)Nc1ccc2nc(N3CCC(C)CC3)cc(C)c2c1	x	x	u	x	x	16µM*
CCOc1c(Cl)cc(CNC(C)(C)CC(C)(C)C)cc1OC	u	-13%	u	-12	u	21µM*
Cc1ccccc1-n1c(SCC(=O)Nc2ccccc2Cl)nc2n[nH]c(C)c2c1=N	u	-3%	16µM*	-1	u	18µM*
CC(=O)c1cccc(OCc2cc(C(=O)N3CCSCC3)no2)c1	6%	u	-7%	i	19%	-2%
Cc1cc(NCCCn2ccnc2)n2nc(C)c(-c3ccccc3)c2n1	u	u	u	-22	u	-22%
SMILES	HT1080NT lethal	ELG1 DNA repair	TDP1 cell CPT	IL1B secr inh	HT1080 IDH1KD tx	DT40 TDP1 no CPT
O=C(CSc1n[nH]c(-c2ccncc2)n1)Nc1ccccn1	-2%	x	-5%	39	-4%	u
O=C(CCNS(=O)(=O)c1ccc(F)cc1)N1CCN(c2ncccn2)CC1	-1%	x	-12%	39	4%	-13%
COc1ccc(/C=C/C(=O)Nc2cc(C)nn2-c2nc3ccccc3n2Cc2cccc([N+](=O)[O-])c2)cc1	2%	u	-24%	8	1%	-6%
COc1ccc2nc(Nc3nc(CSc4nnc(C)s4)cc(=O)[nH]3)nc(C)c2c1	x	8%	x	x	x	x
CCOC(=O)c1ccc(-c2ccc(/C=C(\C#N)C(=O)NCc3cccs3)o2)cc1	-1%	u	23µM*	10	-2%	18µM*
CC(C)(C)C(C(=O)NCc1ccccc1)N1CCN(CCN2CCOCC2)CC1 (configuration not stated)	-19%	x	-13%	-20	-4%	-1%
Cc1cc(C)n2nc(/C(C#N)=C/c3ccccn3)c(C#N)c2n1	-11%	-10%	u	-98*	-9%	9.2µM*
Cc1[nH]c2ccccc2c1C(C#N)(C#N)C1C(=O)c2ccccc2C1=O	18µM*	u	2.1µM*	0	26µM*	2.1µM*
CCSC(=O)NC1CCCCC1	-3%	25%	7%	x	22%	-21%
S=C(NC1CCCCCC1)NC1CCCC1	6%	u	u	0	1%	u
CCOCCCNC(=O)Cn1cc2c(n1)-c1c(oc(C(=O)N3CCCC3)c1C)CC2	0%	x	u	18	-3%	u
COC(=O)N1CCCCC1c1cc(C(=O)Nc2ccccc2Cl)no1 (configuration not stated)	u	x	u	0	2%	u
Cc1ccccc1-c1cnc(C(O)c2ccc(Cl)cc2)[nH]1 (configuration not stated)	-21%	x	u	-2	-30%	u
CC1(C)c2[nH]c3ccccc3c2C[C@H]2C(=O)N(CCCCCO)CC(=O)N21	-1%	u	-4%	-8	-2%	11%
Cc1ccc(S(=O)(=O)N2C[C@@H]3CCCC[C@@H]3[C@@H](C)[C@H]2c2cn(Cc3ccccc3)c3ncccc23)cc1	-2%	u	12µM*	-1	-1%	u
